Four compounds from PubChem BioAssay can be followed below.

“And” between values parts separate entries of the source, which are not always exact repeats. Equal entries are not always repeated. The source made the active and inactive calls. Unless noted, the rule behind the calls is not given here.

The nature of assay [1]: compounds binding Alexa647 anti-His antibody – biochemical, small-molecule microarray, 635 nm fluorescence, artefact control for SMM control protein annotation, primary screen (AID 1128).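 Note: score merges feature fluorescence with signal-to-noise for each printed compound spot.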 The conditions noted are these: higher = more signal.
For assay [2], the system named is Human papillomavirus type 1a E7 protein (residues 1-88). Kind of assay: HPV1a E7 small-molecule binders, primary screen, biochemical, small-molecule microarray, residues 1-88, 635 nm (AID 1129). The conditions noted are these: small-molecule microarray binding, fluorescence 635 nm; higher = more signal.
Assay [3] has as its target Focal adhesion kinase 1 (Homo sapiens) (UniProt Q05397). Kind of assay: PTK2 protein binding on printed compound slides – biochemical, small-molecule microarray, 635/667 nm fluorescence, BSA, DTT, primary screen (AID 1130).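 Note: composite of spot emission at 667 nm and signal to noise over triplicate slides.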 The following applies: 635 nm fluorescence, higher = more signal.
In assay [4] the test system is Fibrinogen (Alexa647-labelled). Kind of assay: Alexa647-fibrinogen binding to printed small molecules – biochemical, small-molecule microarray, 635/667 nm fluorescence, artefact control for SMM control-protein annotation, profiling panel (AID 1131).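 Note: z-score merges 667 nm fluorescence with per-spot signal-to-noise over triplicate slides.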 The conditions noted are these: fibrinogen-A647 binding fluorescence, higher = more signal.
In assay [5] the target is Follistatin (Homo sapiens) (UniProt P19883). The assay is described as follows: FST protein binding to printed compounds – biochemical, small-molecule microarray, 635/667 nm fluorescence, primary screen (AID 1132). The following applies: 635 nm fluorescence, higher = more signal.
Follistatin (Homo sapiens), sequence (P19883 whole entry, looked up): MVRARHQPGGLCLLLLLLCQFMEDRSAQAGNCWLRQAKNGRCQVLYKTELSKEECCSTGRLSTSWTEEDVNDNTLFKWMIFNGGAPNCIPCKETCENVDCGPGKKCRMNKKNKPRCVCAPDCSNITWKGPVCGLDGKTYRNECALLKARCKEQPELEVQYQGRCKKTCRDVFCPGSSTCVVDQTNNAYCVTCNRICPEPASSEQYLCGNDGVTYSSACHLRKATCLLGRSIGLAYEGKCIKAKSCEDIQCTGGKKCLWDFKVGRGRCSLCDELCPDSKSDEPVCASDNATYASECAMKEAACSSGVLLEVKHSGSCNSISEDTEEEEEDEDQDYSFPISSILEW
Assay [6] addresses Fibroblast growth factor 2 (Homo sapiens) (UniProt P09038). Kind of assay: basic fibroblast growth factor binding to printed compounds – biochemical, small-molecule microarray, 635/667 nm fluorescence, primary screen (AID 1133). The conditions noted are these: FGF2, fluorescence 635/667, higher = more signal.
Assay [7] can be described thus: JC-1 mitochondrial potential readout, lung cancer cells – cell-based, A549, JC-1 fluorescence, basal, 24 h, 100 nL, profiling panel (AID 1138).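 Note: A549 lung adenocarcinoma cells under basal conditions with no added stimulus; test concentration not given here.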 The following applies: higher = more signal.
A further assay has as its system Lefty1. Kind of assay: Lefty1 protein binding to printed compounds – biochemical, small-molecule microarray, 635/667 nm fluorescence, primary screen (AID 1139). The following applies: fluorescence 635/667, higher = more signal.
Assay [8] relates to wheat germ agglutinin (Triticum aestivum), Alexa647-labelled. The assay is described as follows: Alexa647-WGA lectin binding to printed small molecules – biochemical, small-molecule microarray, 635/667 nm fluorescence, artefact control for SMM control-protein annotation, profiling panel (AID 1140).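 Note: score merges 667 nm feature emission with signal to noise over triplicate slides.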 The conditions noted are these: WGA-A647 binding, 635 nm fluorescence, higher = more signal.

The target in assay [9] is Luciferin 4-monooxygenase (Photinus pyralis) (UniProt P08659). Kind of assay: inhibition of purified Photinus pyralis luciferase – biochemical, luminescence, purified enzyme, 2006 set, primary screen (AID 1141).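 Note: cell-free assay with purified firefly luciferase at 100 ng per well in PBS; test concentration not given here.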 The conditions noted are these: purified firefly luciferase, SteadyGlo luminescence, 30 min; higher = more signal, called active from +8 up or from −8 down.
Luciferin 4-monooxygenase (Photinus pyralis), sequence (P08659 whole entry, looked up): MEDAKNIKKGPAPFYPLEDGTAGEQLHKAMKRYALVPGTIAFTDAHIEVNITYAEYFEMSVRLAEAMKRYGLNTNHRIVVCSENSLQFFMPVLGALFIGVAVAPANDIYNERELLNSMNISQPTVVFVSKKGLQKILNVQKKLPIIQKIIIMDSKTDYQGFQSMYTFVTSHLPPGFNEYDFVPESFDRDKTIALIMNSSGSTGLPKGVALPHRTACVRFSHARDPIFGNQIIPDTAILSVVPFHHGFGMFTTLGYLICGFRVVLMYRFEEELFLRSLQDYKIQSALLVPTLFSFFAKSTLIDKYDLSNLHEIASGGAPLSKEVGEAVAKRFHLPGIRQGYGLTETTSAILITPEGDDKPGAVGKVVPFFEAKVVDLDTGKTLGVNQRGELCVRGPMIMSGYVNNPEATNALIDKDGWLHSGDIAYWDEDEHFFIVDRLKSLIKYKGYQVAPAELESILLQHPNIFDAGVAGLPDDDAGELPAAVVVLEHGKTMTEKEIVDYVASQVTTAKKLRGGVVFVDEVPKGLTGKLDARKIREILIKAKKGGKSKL
The test system of assay [10] is Wnt5a (protein binding on small-molecule microarray). The assay is described as follows: small molecules binding Wnt5a protein – biophysical, small-molecule microarray, 635/667 nm fluorescence, primary screen (AID 1142).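 Note: fluorescence read at 667 nm with signal to noise per printed feature.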 The conditions noted are these: 635 nm fluorescence, higher = more signal.
A short description of assay [11]: ATP-based viability of Huh7 replicon cells – cell-based, CellTiter-Glo luminescence, basal, 48 h, cytotoxicity control for HCV replication inhibitor project, primary screen (AID 1143).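 Note: Huh7 hepatoma cells carrying a hepatitis C replication reporter with no stimulus; test concentration not given here.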 The following applies: higher = more signal, called active from +8 up or from −8 down. For orientation: A replicon is a self-replicating genome or part of one, used to study replication in cells.

Assay [12] can be described thus: Pseudomonas biofilm growth suppression – PAO1 strain, BacTiter-Glo luminescence, LB-PBS, primary screen (AID 1144). The following applies: P. aeruginosa PAO1 biofilm, 12 h, higher = more signal.
Assay [13] in a line: basal CRE-LacZ reporter activity in PC12 – cell-based, unstimulated, primary screen (AID 1145). The following applies: no forskolin, luminescence, 4.5 h, higher = more signal, called active from +8 up or from −8 down.
A short description of assay [14]: forskolin-driven CRE-LacZ activity in PC12 – cell-based, CRE-LacZ reporter, forskolin-stimulated, primary screen (AID 1146).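 Note: PC12 cells with 6xCRE LacZ reporter stimulated by forskolin 10 µM; beta-galactosidase reporter signal reflecting CREB driven transcription.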 The following applies: luminescence, 4.5 h, higher = more signal, called active from +8 up or from −8 down.
Assay [15] deals with Streptavidin (Streptomyces avidinii) (UniProt P22629). The assay is described as follows: compounds binding control protein streptavidin – biophysical, small-molecule microarray, 635/667 nm fluorescence, artefact control for SMM compound annotation, primary screen (AID 1147).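 Note: signal reflects streptavidin binding to arrayed compounds as a control protein.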 The conditions noted are these: higher = more signal.
Streptavidin (Streptomyces avidinii), sequence (P22629 whole entry, looked up): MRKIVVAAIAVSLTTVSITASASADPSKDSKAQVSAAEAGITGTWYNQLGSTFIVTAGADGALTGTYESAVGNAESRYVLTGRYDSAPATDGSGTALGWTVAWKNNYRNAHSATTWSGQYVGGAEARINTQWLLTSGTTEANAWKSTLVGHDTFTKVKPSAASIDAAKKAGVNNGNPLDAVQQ
Assay [16] can be described thus: probe aInhba binding on compound microarray – biochemical, small-molecule microarray, 635/667 nm fluorescence, primary screen (AID 1148).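 Note: score merges 667nm spot fluorescence with signal-to-noise for antibody binding to printed compounds.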 The following applies: higher = more signal.
Assay [17] concerns the target Torsin-1A (Homo sapiens) (UniProt O14656). The assay is described as follows: TOR1A wild-type binding on microarray – cell lysate, small-molecule microarray, lysate, 635/667 nm, primary screen (AID 1149). The conditions noted are these: COS7 hTOR1A-WT lysate, 635 nm fluorescence, higher = more signal.
Assay [18] shares this target. Kind of assay: torsin A mutant lysate binding on microarrays – cell lysate, small-molecule microarray, COS7 lysate, 635/667 nm fluorescence, primary screen (AID 1150).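 Note: score pools 667 nm emission and signal to noise measuring lysate protein binding.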 The following applies: COS7 hTOR1A mutant lysate, 635 nm fluorescence, higher = more signal.
Assay [19] relates to Sonic hedgehog protein (Shh). Kind of assay: Sonic hedgehog microarray binding compounds – biochemical, small-molecule microarray, 635/667 nm fluorescence, primary screen (AID 1151).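 Note: Shh protein binding to compounds spotted on small-molecule microarray slides; score combines spot fluorescence intensity with signal-to-noise across triplicate slides.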 The following applies: 635 nm fluorescence, higher = more signal.

Fibroblast growth factor 2 (Homo sapiens), sequence (P09038 whole entry, looked up): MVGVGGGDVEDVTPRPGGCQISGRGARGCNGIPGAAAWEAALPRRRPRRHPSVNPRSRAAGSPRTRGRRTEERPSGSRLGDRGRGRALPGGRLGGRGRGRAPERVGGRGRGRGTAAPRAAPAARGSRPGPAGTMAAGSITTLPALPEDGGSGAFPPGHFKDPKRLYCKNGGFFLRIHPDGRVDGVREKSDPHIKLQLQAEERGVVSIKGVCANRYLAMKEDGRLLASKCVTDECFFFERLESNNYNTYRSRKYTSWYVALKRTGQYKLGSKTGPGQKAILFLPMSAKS
Torsin-1A (Homo sapiens), sequence (O14656 whole entry, looked up): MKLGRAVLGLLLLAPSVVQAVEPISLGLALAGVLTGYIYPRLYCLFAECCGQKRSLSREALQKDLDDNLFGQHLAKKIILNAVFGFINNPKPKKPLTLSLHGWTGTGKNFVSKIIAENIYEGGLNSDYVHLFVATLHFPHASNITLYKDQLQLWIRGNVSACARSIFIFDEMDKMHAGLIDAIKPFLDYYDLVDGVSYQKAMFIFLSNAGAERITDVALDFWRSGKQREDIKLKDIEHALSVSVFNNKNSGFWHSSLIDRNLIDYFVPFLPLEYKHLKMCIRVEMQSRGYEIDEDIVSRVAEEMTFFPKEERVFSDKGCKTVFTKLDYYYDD
Focal adhesion kinase 1 (Homo sapiens), sequence (Q05397 whole entry, looked up): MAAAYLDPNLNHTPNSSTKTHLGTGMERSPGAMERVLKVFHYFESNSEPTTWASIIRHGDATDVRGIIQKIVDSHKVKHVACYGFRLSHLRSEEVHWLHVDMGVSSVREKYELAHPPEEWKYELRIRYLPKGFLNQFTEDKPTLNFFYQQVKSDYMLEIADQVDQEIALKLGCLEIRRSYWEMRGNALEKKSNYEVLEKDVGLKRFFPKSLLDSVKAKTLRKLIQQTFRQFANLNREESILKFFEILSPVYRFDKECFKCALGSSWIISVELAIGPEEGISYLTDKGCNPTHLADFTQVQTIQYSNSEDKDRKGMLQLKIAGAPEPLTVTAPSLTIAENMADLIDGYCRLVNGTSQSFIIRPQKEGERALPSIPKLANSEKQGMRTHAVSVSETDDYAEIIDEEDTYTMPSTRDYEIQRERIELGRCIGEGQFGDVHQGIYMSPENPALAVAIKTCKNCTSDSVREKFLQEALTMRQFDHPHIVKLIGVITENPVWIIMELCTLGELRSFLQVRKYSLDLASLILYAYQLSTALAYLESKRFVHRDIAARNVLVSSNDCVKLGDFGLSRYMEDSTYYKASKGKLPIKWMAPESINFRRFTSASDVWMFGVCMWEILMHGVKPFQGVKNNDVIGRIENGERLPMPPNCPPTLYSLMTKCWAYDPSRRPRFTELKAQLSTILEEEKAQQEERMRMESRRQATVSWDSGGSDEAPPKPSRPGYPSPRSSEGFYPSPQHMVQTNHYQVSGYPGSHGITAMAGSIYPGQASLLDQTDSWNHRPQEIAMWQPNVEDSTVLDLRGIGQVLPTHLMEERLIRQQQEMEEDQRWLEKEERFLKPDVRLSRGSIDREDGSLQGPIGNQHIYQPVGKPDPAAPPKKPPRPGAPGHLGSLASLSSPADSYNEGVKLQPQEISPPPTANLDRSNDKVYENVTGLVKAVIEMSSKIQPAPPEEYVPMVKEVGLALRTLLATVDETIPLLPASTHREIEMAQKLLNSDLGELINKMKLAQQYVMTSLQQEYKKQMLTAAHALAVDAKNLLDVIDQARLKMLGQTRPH

As to `C=CC[C@@H](O)c1ccc(O)c2ccccc12`, the composite z-score in assay [1] is 1.02 and 1.68; in [2], 0.647 and 1.11; in [3] it was -0.618 and 0.11; in [4], 0.353 and 0.0525; in [5], 1.38 and 1.39; in assay [6] it was 1.48 and 1.7. Further, the composite z-score is 1.4 and 1.06 in the assay on Lefty1; 0.175 and 0.379 in assay [8]; 0.173 and 0.435 in assay [10]; 0.49 and 0.679 in assay [15]; -0.0553 and -0.141 in [16]; 0.261 and 0.0205 with Torsin-1A (Homo sapiens) [17]. For the same compound, the composite z-score with Torsin-1A (Homo sapiens) [18] was 0.426 and 0.369; in [19], 1.96 and 1.82. Further, the z-score in [7] was 0.388 and -0.59; in assay [9], -2.65 (inactive) and -2.18 (inactive); in assay [11] it was 0.794 (inactive) and -0.721 (inactive); in assay [12] it was -0.498 (inactive) and -1.33 (inactive); in assay [13], 3.25 (inactive) and 2.1 (inactive); in assay [14], 2.5 (inactive) and 5.93 (inactive).
With `C=C[C@H](OC)[C@@H](O)c1ccc(O)c(F)c1`, the composite z-score in [1] was -0.876 and -0.764; in assay [2], -1.22 and -1.21; in assay [3] it was -0.918 and -0.807; in assay [4], -2.91 and -1.06; in [5] it was -1.25 and -1.48; in assay [6], -0.826 and -1.47. Moreover, the composite z-score in the assay on Lefty1 was -2.23 and -1.28; in assay [8] it was -1.47 and 0.129; in assay [10], -0.542 and -1.18; in [15] it was -1.42 and -1.09; in assay [16], -0.409 and -0.32; with Torsin-1A (Homo sapiens) [17], -1.55 and -3.36. The composite z-score in the assay with Torsin-1A (Homo sapiens) [18] is -1.77 and -2.26; in [19] it was -1.28 and -0.249. Further, the z-score in [7] was -0.547 and -0.0182; in assay [9], -0.173 (inactive) and -0.446 (inactive); in assay [11], -0.217 (inactive) and -0.324 (inactive); in [12], -0.263 (inactive) and -1.21 (inactive); in assay [13], 1.53 (inactive) and 0.353 (inactive); in assay [14] it was 1.41 (inactive) and 0.473 (inactive).
In the case of `CC(=O)OC[C@H]1O[C@H](C#CC(C)(C)C)C=C[C@@H]1OC(C)=O`, the composite z-score amounted to 0.726 in assay [1]; 0.996 in assay [2]; 0.589 in [3]; 0.979 in [4]; 0.418 in assay [5]; 0.791 in [6]. In addition, the composite z-score is 1.22 in the assay with Lefty1; 0.445 in [8]; -0.0516 in [10]; 1.58 in [15]; -0.0331 in assay [16]; 0.835 with Torsin-1A (Homo sapiens) [17]. Besides, the composite z-score with Torsin-1A (Homo sapiens) [18] is -0.392; in assay [19], 0.953. In addition, the z-score in assay [7] was 0.707; in assay [9] it was -1.22 (inactive); in assay [11], 0.13 (inactive); in assay [12] it was 0.992 (inactive); in [13], -0.162 (inactive); in [14], 1.35 (inactive).
Turning to `CO[C@H]1COC(=O)CC=C[C@@H](C)COC(=O)[C@@H](OCc2ccccc2)C=C[C@@H]1C`, the composite z-score was 0.563 in assay [1]; -1.07 in assay [2]; -0.279 in [3]; -1.44 in [4]; 1.47 in assay [5]; 1.74 in assay [6]. Further, the composite z-score is 1.65 in the assay with Lefty1; -1.13 in [8]; -0.134 in [10]; 0.999 in assay [15]; -0.3 in assay [16]; 2.35 with Torsin-1A (Homo sapiens) [17]. The composite z-score with Torsin-1A (Homo sapiens) [18] was determined as 2.28; in assay [19], 1.96. Moreover, the z-score in assay [7] was 1.8; in [9], -0.917 (inactive); in assay [11], -0.356 (inactive); in [12], 0.106 (inactive); in assay [13], 0.79 (inactive); in [14] it was -0.471 (inactive).
